Assay results: PubChem BioAssay AID1814 (Broad Institute, 2009)
The campaign covered roughly 300,000 compounds. About 22,000 (7.3%) were called active. Not shown: some 2% with an inconclusive outcome. The full list was thinned out, with actives kept by preference. A number with no mark means an inactive call. Rule as the data show it: active = activity score below about -60%; inconclusive = mostly about -28% to -61%; inactive = positive scores.

Assay: Activators working through SNCA 5'UTR binding (MLPCN) (AID 1814)
Conditions: alpha-synuclein 5'UTR reporter, activators screen; stronger effect = lower value; tested at 7.5 µM

Row | SMILES | activity score
1 | Cc1cc(C(=O)N/N=C/c2ccc(N3CCOCC3)cc2)c(C)o1 | -87.1% (active)
2 | COc1ccc(C(=O)Nc2ccccc2C(=O)N/N=C/c2ccccc2OC)cc1 | -124% (active)
3 | NNc1nc2c(Cl)cccc2s1 | -119% (active)
4 | Cc1ccsc1C(=O)OCC(=O)c1cc(C)n(CC2CCCO2)c1C (configuration not stated) | 79.6%
5 | CC(=O)c1cccc(NC(=O)Nc2ccc(C)cc2)c1 | -144% (active)
6 | Fc1cc(F)c2nc(Nc3nc4c(F)cccc4s3)sc2c1 | -218% (active)
7 | CCCn1nnc2sc3c(c2c1=O)CCC(C)C3 (configuration not stated) | -131% (active)
8 | COC(=O)CCNc1ccc2c(c1)OCCO2 | -62.2% (active)
9 | CCOc1ccc(C(O)Cc2nc3ccccc3n2C)cc1 (configuration not stated) | -67.7% (active)
10 | Nc1ccccc1/C=N\N=C/c1ccccc1N | -112% (active)
11 | Cc1nc2sc(C(=O)c3ccccc3)c(N)c2c2c1CCCC2 | -156% (active)
12 | O=C(Nc1cc(C(F)(F)F)ccc1Cl)c1cc2nc3c(c(C(F)(F)F)n2n1)CCCC3 | -243% (active)
13 | O=C1c2ccccc2C(=O)N1CCOc1ccc(F)cc1 | -91.2% (active)
14 | CC(C)(C)c1ccc(OC2=CS(=O)(=O)c3ccccc32)cc1 | -110% (active)
15 | CCC(=O)Nc1ccc(C(=O)Nc2cccc(OC)c2)cc1 | -74.7% (active)
16 | NS(=O)(=O)c1ccc(NC(=S)NC(=O)c2cccc(Br)c2)cc1 | -61.6% (active)
17 | O=C(NCc1cccnc1)C(=O)Nc1nc(-c2ccccc2)cs1 | -99% (active)
18 | COc1cccc(OCC(=O)Nc2ccccc2C(N)=O)c1 | -126% (active)
19 | CCOC(=O)c1nn(-c2cccc(C)c2)cc1C(=O)c1ccccc1 | -90.5% (active)
20 | Cc1ccc(OCc2nc3ccccc3n2C)cc1 | -109% (active)
21 | Cc1cccc(NC(=O)NC(=S)NC(=O)c2ccccc2)c1 | -62.7% (active)
22 | Nc1c(C(=O)Nc2ccc3c(c2)OCCO3)nnn1Cc1ccccc1 | -194% (active)
23 | COc1ccc(C2NC(=O)c3ccccc3N2)cc1 (configuration not stated) | -70.6% (active)

Row | SMILES | activity score
24 | O=C(NC1CCCC1)C(=O)c1c[nH]c2ccccc12 | -81.6% (active)
25 | COC(=O)c1sc(N2CCN(Cc3ccccc3)CC2)nc1N | -67.9% (active)
26 | COc1ccc(C(=O)CC(=O)c2ccc(C)cc2)c(O)c1 | -96.9% (active)
27 | Cc1ccc(-n2nc3ccc(NC(=O)/C=C/c4ccco4)cc3n2)cc1C | -154% (active)
28 | Cc1cc(OCc2cc(C(=O)NCc3cc(C(C)C)no3)no2)cc(C)c1Cl | -135% (active)
29 | COc1cccc(-c2nnc(N(C)C(=O)c3ccno3)s2)c1 | -79.4% (active)
30 | C1=C(CCNc2ncnc3c2cnn3-c2ccccc2)CCCC1 | -141% (active)
31 | O=C(c1noc2c1CCCC2)N1CCc2ccccc2C1 | -165% (active)
32 | CNc1[nH]ncc1[N+](=O)[O-] | -74.2% (active)
33 | COc1ccc(N2C(=O)c3ccccc3NC2c2ccc(OC)c(CN3CCOCC3)c2)cc1 (configuration not stated) | -72.6% (active)
34 | Cc1ccnc(NC(=O)c2ccc(Cl)c([N+](=O)[O-])c2)c1 | -78.7% (active)
35 | FC(F)(F)c1ccnc(Oc2ccc(C3=NCCS3)cc2)c1 | -169% (active)
36 | COc1ccc(-c2csc(-c3cccs3)n2)cc1OC | -154% (active)
37 | COc1ccc(-c2cc(C(=O)NC(Cc3c[nH]c4ccccc34)C(=O)O)c(C)o2)cc1OC (configuration not stated) | -104% (active)
38 | COc1ccc(C2=NN(C(C)=O)C(c3ccccc3)C2)cc1 (configuration not stated) | -63.9% (active)
39 | Cc1cc(C(=O)NNC(=S)Nc2ccccc2C)cs1 | -135% (active)
40 | COc1ccc2nc(NC(=O)NC3CCCCC3)sc2c1 | -186% (active)
41 | COc1cccc(/C(C)=N/Nc2ncc(Cl)cc2Cl)c1 | -119% (active)
42 | Cc1cccc(C(=O)Nc2ccc(Oc3cnccn3)cc2)c1 | -86.6% (active)
43 | Cc1nn(C)cc1CNC(=O)Nc1ccc(Cl)cc1 | -69.4% (active)
44 | Cc1ccc(Cc2nc(-c3cccc(C)c3)no2)cc1 | -173% (active)
45 | O=C(NC1CC1)c1ccc(-c2ccccc2)cc1 | -142% (active)
46 | CC(C)(C)C(=O)Nc1ccc(-c2cn3cccnc3n2)cc1 | -130% (active)

Row | SMILES | activity score
47 | COc1ccc(/C=N/Nc2nc3ccccc3c(=O)[nH]2)cc1 | -125% (active)
48 | CC(C)CNC(=O)c1cc(-c2ccc(Br)cc2)on1 | -187% (active)
49 | CCOC(=O)c1cn[nH]c1NC(=S)Nc1ccccc1 | -131% (active)
50 | C=CCNc1cnn(-c2ccc(C)cc2)c(=O)c1Cl | -80.9% (active)
51 | CC(C)(C)C(=O)CSc1nc2ccccc2o1 | -109% (active)
52 | c1ccc2c(C[n+]3csc4ccccc43)cccc2c1 | -83.3% (active)
53 | CCOc1cccc2c1OC1(CCCCC1)N1N=C(c3cccnc3)CC21 (configuration not stated) | -77% (active)
54 | O=C(CN1CCCCCC1)Nc1c(Cl)cc(Cl)cc1Cl | -86.3% (active)
55 | CN1CCN(CCCNC(=O)c2ccc(/C=C3\Oc4ccccc4N(Cc4ccc(Cl)cc4)C3=O)cc2)CC1 | 96.5%
56 | CCN(CC)C(=O)CSc1nc2ccccc2o1 | -63.8% (active)
57 | NS(=O)(=O)c1ccc(Nc2nc(-c3ccccc3)cs2)cc1 | -117% (active)
58 | COc1cccc(C(=O)NNC(=O)c2cccc(F)c2)c1 | -79.5% (active)
59 | Cc1ccc(F)c(NC(=O)CCc2ccccc2)c1 | -92.3% (active)
60 | O=C(Nn1cnc2ccccc2c1=O)c1ccc(F)cc1Cl | -87.1% (active)
61 | CC1CCN(c2ccc(-c3ccc(NC(=O)c4ccco4)cc3)nn2)CC1 | -144% (active)
62 | Nc1nc(-c2sc3nc4c(cc3c2N)CCCC4)nc(N2CCOCC2)n1 | -113% (active)
63 | C/C(=N/Nc1nc(-c2ccccc2)c(CC(=O)O)s1)c1ccccc1 | -168% (active)
64 | COc1cc(NC(=O)Nc2ccc(C)cc2)cc([N+](=O)[O-])c1 | -141% (active)
65 | Cc1ccc(C(=O)Cc2nnc(C)s2)cc1 | -98.4% (active)
66 | COc1ccc(Nc2nc(-c3ccccc3)cs2)cc1 | -137% (active)
67 | O=C(Cn1cnc2c(cnn2-c2ccccc2)c1=O)NCc1ccccc1 | -148% (active)
